From PubChem BioAssay
Only some compounds are listed: those with a hit (about 4.6% of all), similar ones and a draw of the others.
DAX1 inh-1: DAX1 (NR0B1) inhibitors, primary screen, cell-based, HEK293, Gal4-DAX1, luciferase luminescence; Nuclear receptor subfamily 0 group B member 1 (Homo sapiens), P51843; HEK293 Gal4-DAX1 luciferase reporter; inhibition, % at 6.75 µM; actives 0.99% (n = 340,000);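 active = inhibition above the mean over all tested compounds plus 3 SD, cut at about 4.2% in these data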;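 note: 0% = DAX1-transfected cells with DMSO and 100% = empty-vector control cells with DMSO; inhibition shows as a rise in luminescence from relieved DAX1 repression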
hcDAF12 agonist: H. contortus DAF-12 nuclear receptor activators, primary screen, cell-based, luminescence, HEK293, lit1-tk-luc reporter. activation, % at 6.8 µM. actives 1.4% (n = 370,000). HEK293 hcDAF-12 lit1-tk-luc reporter; 0% DMSO, 100% Δ7-dafachronic acid;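 active = activation above the mean of all tested compounds plus 3 SD, cut at about 5.5% in these data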;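 note: 100% = response to 3 µM Δ7-dafachronic acid high control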
hgDAF12 agonist: H. glycines DAF-12 receptor agonists, primary screen, cell-based, luminescence, HEK293, GAL4 fusion, UAS-luciferase; Nuclear hormone receptor DAF-12 (Heterodera glycines), GAL4 fusion; HEK293 GAL4-hgDAF12 UAS-luciferase reporter, agonist luminescence; normalized to butyrate control; activation, % at 6.8 µM; actives 1.8% (n = 370,000); AID 687014, 2013;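 active = activation above a cutoff set at the mean of all screened compounds plus 3 SD, cut at about 10% in these data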;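 note: 0% = DMSO wells and 100% = sodium butyrate wells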
Wee1 degr inh: Wee1 degradation inhibitors, primary screen, cell-based, HeLa, Wee1K328M-luciferase, luminescence; HeLa Luc-Wee1K328M stability; 100% = proteasome inhibitor MG132 effect; reporter increase, % at 5 µM; Wee1-like protein kinase (Homo sapiens), P30291; actives 1.2% (n = 220,000);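 active = activation above the mean of all tested compounds plus 3 SD, set per screening run, cut at about 8.8% in these data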;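 note: cells exposed to compound for 20 h before luminescence read; 0% = DMSO alone and 100% = MG132 at 30 µM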
DAX1 inh-2: DAX1 (NR0B1) inhibitors on StAR promoter, primary screen, cell-based, luminescence, SF-1 (NR5A1), full-length DAX-1 | HEK293T StAR-luciferase reporter, SF-1/DAX-1 repression relief | inhibition, % at 6.8 µM | actives 1.1% (n = 370,000) | AID 652010, 2013;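 active = inhibition above the mean over all tested compounds plus 3 SD, cut at about 3.6% in these data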;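 note: 0% = DAX-1 cells with DMSO and 100% = cells lacking DAX-1 with DMSO; higher inhibition means more luminescence from relief of DAX-1 repression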
ssDAF12 agonist: S. stercoralis DAF-12 nuclear receptor activators, primary screen, cell-based, luminescence, HEK293, GRIP1 co-expression, lit1-tk-luc | HEK293 ssDAF-12/GRIP1 lit1-tk-luc reporter; % of 3 µM dafachronic acid response | activation, % at 6.8 µM | actives 1% (n = 370,000);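 active = activation above the mean over all tested compounds plus 3 SD, cut at about 0.9% in these data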;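 note: 0% = DMSO-only wells and 100% = 3 µM delta7-dafachronic acid wells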
hgDAF12 conf: H. glycines DAF-12 receptor agonists, confirmation, cell-based, luminescence, HEK293, GAL4-LBD fusion | shares compounds with hgDAF12 agonist | HEK293 GAL4-hgDAF12 luciferase reporter, agonist mode; percent of butyrate response | activation, % at 6.8 µM | actives 80% (n = 3,300) | AID 743050, 2013;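 active = mean activation over triplicate wells above the hit cutoff derived from the earlier primary screen, cut at about 11% in these data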;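 note: 0% = DMSO low control and 100% = 2 mM sodium butyrate high control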
LXRb DAF12 ctr: LXR agonists, Gal4 luciferase reporter, confirmation, counter-screen for hgDAF-12 agonist project, cell-based, luminescence, HEK293, H. glycines campaign; shares compounds with hgDAF12 agonist; 24 h; activation, % at 6.8 µM; 3,300 tested, under 10 active; AID 743051, 2013;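 active = mean activation of the triplicate above a set limit carried over from the primary screen, none filed active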
Target sequence (P55055 whole entry, looked up, the tested form may be a part): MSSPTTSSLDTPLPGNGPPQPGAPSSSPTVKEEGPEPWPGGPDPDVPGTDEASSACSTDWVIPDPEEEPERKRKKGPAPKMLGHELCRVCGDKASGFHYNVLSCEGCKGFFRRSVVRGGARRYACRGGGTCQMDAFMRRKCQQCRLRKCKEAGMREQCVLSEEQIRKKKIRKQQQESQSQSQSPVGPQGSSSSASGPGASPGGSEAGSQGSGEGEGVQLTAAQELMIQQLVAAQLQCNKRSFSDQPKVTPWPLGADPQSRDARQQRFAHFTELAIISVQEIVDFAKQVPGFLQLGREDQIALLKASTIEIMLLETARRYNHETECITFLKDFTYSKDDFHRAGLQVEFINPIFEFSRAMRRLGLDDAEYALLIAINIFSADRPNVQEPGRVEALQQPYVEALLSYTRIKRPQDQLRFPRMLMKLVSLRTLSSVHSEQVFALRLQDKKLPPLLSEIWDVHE
* marks the source's active call; other numbers are inactive results; · = no result shown.

SMILES	DAX1 inh-1	hcDAF12 agonist	hgDAF12 agonist	Wee1 degr inh	DAX1 inh-2	ssDAF12 agonist	hgDAF12 conf	LXRb DAF12 ctr
COc1ccc(-c2cc(C(=O)c3c(N)n(C)c(=O)n(C)c3=O)c3ccccc3n2)cc1	2	5	14*	-2	1	1.7*	10*	0
CC(=O)NC(C)(c1ccccc1)c1nc(/C=C/c2ccccc2)cs1 (centres undefined)	·	-3	-4	·	-1	-1	·	·
COc1ccccc1Cc1c(-c2ccccc2)nc2ccc(Br)cn12	·	5	8	·	3	0	·	·
Cc1ccc(C(=O)Nc2nnc(SCC(=O)N3CCCc4ccccc43)s2)cc1	-2	4	14*	-3	4.2*	1	9	1
COc1ccc(S(=O)(=O)N2CCc3ccccc32)cc1C(=O)Nc1ccc(NC(C)=O)cc1	0	-2	-1	·	1	-1	·	·
CN(C)S(=O)(=O)c1ccc(NC(=O)CN2CCCC2c2ccc3c(c2)OCCCO3)cc1 (centres undefined)	0	-3	-3	·	1	-2	·	·
CON(C)S(=O)(=O)c1cccc(C(=O)N(CC(=O)Nc2ccccc2C(F)(F)F)Cc2ccco2)c1	-1	2	-4	·	0	-2	·	·
Cc1cc(C(=O)N2CCCC(C)(C(=O)NS(=O)(=O)C3CC3)C2)nn1C(C)(C)C (centres undefined)	·	2	0	·	-1	-1	·	·
CCN1CCCC1CNC(=O)c1[nH]c2ccc(OC)cc2c1C (centres undefined)	3	-1	2	·	0	-1	·	·
N/C(=N\OC(=O)c1ccco1)c1ccccn1	-1	2	14*	10*	3	0	7	0
C=CCc1ccc(OCCCOc2ccc(C)c(C)c2)c(OC)c1	0	-1	1	-2	0	0	·	·
CCOC(=O)c1sc(NC(=O)c2cccs2)cc1C	0	0	15*	1	0	-1	14*	1
Cc1ccsc1/C=N/NC(=O)c1ccc2ccccc2c1	1	2	14*	·	3	0	11*	0
CC(C)C(=O)Nc1ccc(-c2nnc(-c3ccccc3)o2)cc1	4	5	14*	·	2	1	17*	1
CC1CC(C)CN(C(=O)c2ccc3ccccc3c2)C1 (centres undefined)	-1	0	-1	·	-1	-1	·	·
O=C(O)c1ccc(N=NN2CCCCC2)cc1	·	1	14*	5	3	0	12*	1
O=C(Nc1ccc2nc3ccccc3nc2c1)c1ccccc1	1	4	16*	2	3	1	14*	1
Cc1cc(/C=N/NC(=O)c2ccoc2C)cc(C)c1O	4.8*	3	18*	·	4.3*	0	14*	0
CCOC(=O)c1c(N=CN(C)C)c(C#N)n2c1CCC2	0	0	-1	0	0	-1	·	·
Cc1ccc(OCc2nnc(SCC(=O)Nc3ccc(S(N)(=O)=O)cc3)n2-c2ccc(Cl)cc2)cc1	·	-2	-3	·	0	-1	·	·
Cn1nnnc1SCC(=O)Nc1nc2c(s1)CCCC2	1	6.4*	13*	3	3.7*	0	16*	1
CCOC(=O)Cc1ccc2sc(-c3ccccc3)nc2c1	4	4	13*	5	3	0	14*	1
CCCC(=O)N1CCC1(C)C(=O)Nc1ccccc1-c1ccccc1 (centres undefined)	·	-1	2	·	-1	-1	·	·
O=C1/C(=C/c2ccccc2)CCCc2ccccc21	0	3	14*	-1	1	0	11*	0
CC(=O)NC1CC2CCCC(C1)N2C(=O)Nc1cccc(C(C)=O)c1 (centres undefined)	3	0	3	·	0	-1	·	·
SMILES	DAX1 inh-1	hcDAF12 agonist	hgDAF12 agonist	Wee1 degr inh	DAX1 inh-2	ssDAF12 agonist	hgDAF12 conf	LXRb DAF12 ctr
Cc1cccc(OCC(=O)Nc2ccc3c(c2)nc(CCN2CCC(C)CC2)n3C)c1	0	1	-3	·	0	-1	·	·
Oc1[nH]c2ccccc2c1N=Nc1nncc2ccccc12	3	3	16*	0	3	0	12*	1
Cc1cccc2c1-c1sc(C(=O)Nc3nccs3)cc1CO2	0	1	19*	2	3	0	14*	1
N#Cc1ccc(OCC(=O)OCC(=O)Nc2ccc(N3CCOCC3)cc2)cc1	1	0	0	·	2	-1	·	·
CCc1ccc(NC(=O)c2cnccn2)cc1	3	3	15*	·	3	1	13*	1
Cc1cccc(C)c1NC(=O)C1(C)CSCC(=O)N1CCc1ccccc1 (centres undefined)	·	-1	-3	·	0	-1	·	·
CS/C(N)=N/N=C/c1cc(C)ccc1O	4.3*	5	18*	2	2	0	14*	1
C=C(C)C1CC=C(C)/C(=N/NC(=O)c2ccoc2C)C1 (centres undefined)	3	5.9*	20*	8	4.3*	0	1	0
CCOC(=O)c1sc2nc(-c3cccnc3)ccc2c1N	1	5	22*	9.3*	3	0	17*	1
Cc1cccc(/C=C/c2nc3ccccc3c(=O)[nH]2)c1	0	4	18*	4	3.7*	0	21*	1
CN1CCN(C(=O)Nc2ccccc2)CC1	-1	0	3	-2	0	-2	·	·
CCOC(=O)[C@]12CCCC=C1N(CCC1=CCCCC1)C(=O)[C@H](CC(=O)NCC13CC4CC(CC(C4)C1)C3)C2	·	0	-3	·	2	-1	·	·
C/C(=N\NC(=O)c1ccc(Cl)cc1)c1cccs1	0	4	15*	2	4.4*	1.8*	18*	1
